Compound activity as filed in PubChem BioAssay.
Only some compounds are listed: those with a hit (about 12% of all), similar ones and a draw of the others.
NS1 inh = qHTS Assay for Inhibitors of Influenza NS1 Protein Function. Potency, µM (highest dose often 46.1 µM), inactives show top-dose activity, positive = more growth. 270,000 tested, 0.4% active. AID 2326, 2010; note: potency is the fitted concentration of half-maximal effect; actives are rising curves; nearly all actives have a fitted effect of over 50% in size
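Read-out: OD600 growth recovery of NS1-expressing budding yeast. Cells grown overnight at 30C in -URA glucose medium, washed, resuspended and diluted 1:100 in 2% galactose assay medium, pH 6.0. Same strain lacking NS1 served as positive control.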
Shiga toxin inh = A qHTS for Small Molecule Inhibitors of Shiga Toxin; Vero cells, Shiga toxin protein synthesis inhibition reporter; inhibition, % at 38.7 µM; 290,000 tested, 9.2% active; in the data active = inhibition mostly above about 28%, no sharp cut-off; inactive = mostly below about 43%; note: 0% is about no effect
SARS PLP yeast = qHTS of Yeast-based Assay for SARS-CoV PLP | 330,000 tested, 0.19% active | S. cerevisiae expressing SARS-CoV PLpro, growth rescue | Potency, µM (top dose mostly 32.9 µM), for the others: at the highest dose activity, positive = growth rescue, actives largely listed as activators | AID 485353, 2010; note: potency is the fitted concentration of half-maximal effect; 0% is about no effect; nearly all actives have a fitted effect of over 55% in size
CHX counter = Cycloheximide Counterscreen for Small Molecule Inhibitors of Shiga Toxin | 300,000 tested, 12% active | max response, % | cell reporter, cycloheximide protein synthesis inhibition counterscreen; in the data active = max response mostly above about 13%, no sharp cut-off; inactive = mostly below about 14%; note: read at 38.3 µM for the half of the compounds with a filed dose; 0% is about no effect
The depositor's hits bear a star; ? = inconclusive; nt = not tested or not shown. Unless noted, calls come from the whole dose curve.

SMILES	NS1 inh	Shiga toxin inh	SARS PLP yeast	CHX counter
COc1cccc(CN2CCN(C(=O)c3ccc(-c4ccccc4)cc3)CC2)c1OC	-9%	-8	-1%	0
COc1ccc(CNC(=O)Nc2ccc(C)c(C)c2)cc1	-1%	32	-1%	33*
COC(=O)c1ccc(-c2nc(O)c(C)s2)cc1	-5%	28	-1%	0
Cc1ccc(NC(=O)Nc2ccon2)cc1	-17%	66*	-7%	40*
Cc1csc(CNc2ncnc3ccc(-c4ccco4)cc23)c1	nt	nt	-5%	nt
CCOC(=O)c1c(N)sc(C(=O)OCCOC)c1C	nt	59*	1%	35*
Cc1ccc(/C=C/C(=O)c2nc3ccccc3[nH]2)cc1	-77%	68*	-13%	45*
Cc1cccc(OCCCOc2cccc3cccnc23)c1C	-120%	20	-30%	21*
C/C(CC(=O)NCc1ccco1)=N\NC(=O)c1ccc(Cl)cc1Cl	1%	18	-4%	-1
O=C(c1ccccc1)C1CCN(C(=O)Nc2ccccc2)CC1	-4%	6	-1%	16*
Cc1ccc2c(c1)N=C(c1ccc(Cl)cc1)CO2	-12%	56*	-9%	53*
S=C(NCc1ccccc1)NCc1ccccc1	-18%	31	8%	-1
COc1ccc2c(Cl)c(-c3nnc4n3CCCCC4)sc2c1	-57%	34	-6%	25*
COc1cc(OC)cc(C(=O)NCCOc2ccccc2)c1	-15%	77*	-10%	31*
CCN1CCN(c2cc(C)nc(-c3ccccc3O)n2)CC1	-1%	-10	0%	-2
NC(=O)c1ccc(NC(=O)CN2C(=O)NC(c3ccccc3)(c3ccccc3)C2=O)cc1	-8%	-2	1%	-3
N#Cc1ncc(Cl)c2ccccc12	10%	21	0%	1
O=C(NCc1ccccc1)C1CCCN(C(=O)Nc2ccccc2)C1 (stereo not given)	-11%	53	0%	11*
O=C(NCc1cccnc1)c1noc2c1CCCCC2	-8%	55	-3%	4
O=C(CC(c1ccccc1O)N1CCCCC1)N1CCCCC1 (stereo not given)	-12%	35*	1%	41*
CCOC(=O)c1c(C)[nH]c(C=C2C(=O)CCCC2=O)c1O	1%	-14	4%	-4
O=C(Nc1nccs1)c1cn(-c2ccccc2)nc1-c1ccccc1	21%	23	?	5
Cc1cc(OCC(=O)Nc2ccc(CN3CCOCC3)cc2)c2c(C)c(C)c(=O)oc2c1	-2%	-4	-3%	7
C=CCc1ccc(OCC(O)CN2CCN(c3ccccc3)CC2)c(OC)c1 (stereo not given)	4%	13	-1%	15
O=C(O)c1ccc2oc(SCC(=O)N3CCCCC3)nc2c1	1%	58*	7%	23*
SMILES	NS1 inh	Shiga toxin inh	SARS PLP yeast	CHX counter
CC(C)(C)c1nnc2sc(SCC(=O)c3ccccc3)nn2c1=O	16%	12	-1%	3
CC(C)CC(=O)OCc1cn(-c2ccccc2)nn1	-1%	53*	3%	23*
NC(=O)C1CC(=O)N(c2ccc(OCc3ccc(Cl)cc3Cl)cc2)C1 (stereo not given)	-2%	58	-1%	26*
CCOC(=O)c1c(-c2ccccc2)oc2ccc(OCC(O)CN(C)C)cc12 (stereo not given)	-6%	-9	-5%	-3
O=C(c1ccc2ccccc2n1)N(CCO)Cc1ccccc1	6%	-10	1%	-3
Fc1ccccc1SCc1nnc(-c2ccccc2Br)o1	-25%	141*	-15%	53*
COc1cc(C2C(C#N)=C(N)Oc3c2ccc2ccccc32)ccc1OCC(=O)Nc1ccc(C)cc1 (stereo not given)	?	-1	6%	-2
CCOc1ccc(OCC)c(NC(=O)C2CCCN(c3nc(C)cc(C)n3)C2)c1 (stereo not given)	-9%	6	-2%	-3
Cc1cc(C)c(C#N)c(SCc2ccccc2C)n1	-17%	2	-7%	0
COc1ccc(SC[C@H](Cc2ccccc2)N2CC[C@@H](NC(=O)OCc3ccccc3)CCC2=O)cc1	nt	nt	-16%	nt
CCCc1nc2ccccc2n1CCOc1ccccc1	-64%	-16	-2%	1
O=S(=O)(c1ccccc1)n1ccc(-c2cnc(-c3ccccc3)s2)n1	9%	31	3%	10*
O=C(O)C1C2CCC(O2)C1C(=O)NCc1ccccc1Br (stereo not given)	3%	-9	0%	0
O=C(Oc1ccccc1)c1ccc(COC(=O)c2cnccn2)cc1	-34%	30	-12%	22*
O=C(NCCCN1CCCC1=O)c1cc2c(s1)CCCCC2	-4%	73*	2%	49*
CN(CC(=O)Nc1ccc(F)cc1)CC(=O)N1CCc2ccccc21	nt	nt	0%	nt
